In PubChem BioAssay (EPA / NIEHS) one finds outcome and AC50 data, which are given here for four molecules.

Active and inactive are the calls of the source. The calls were made as follows: active = hit-call score of the fitted dose curve at least 0.9, where 1 is the maximum; inactive = score below 0.9.

Usually AC50 stands for the concentration at which the activity in the assay is half-maximal.

Read-out in assay [1]: TIMP metallopeptidase inhibitor 1 (TIMP1), TIMP1 (gene 7076)
Nature of the assay: BSK_hDFCGF_TIMP1: BioMAP Diversity Plus: hDFCGF Assay for TIMP metallopeptidase inhibitor 1 (TIMP1) Biomarker Activity (AID 2283062). Conditions: primary human foreskin fibroblasts; actives raise or lower the signal. The procedure, abridged: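 Fibroblasts from human foreskin are treated with test chemical and harvested at 24 h. TIMP-1 is quantified by ELISA, and gain or loss of signal is scored against DMSO.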

Read-out in assay [2]: Monokine induced gamma interferon (MIG), CXCL9 (gene 4283)
Put plainly: BSK_hDFCGF_MIG: BioMAP Diversity Plus: hDFCGF Assay for Monokine induced gamma interferon (MIG) Biomarker Activity (AID 2283063). Conditions: primary human foreskin fibroblasts; actives raise or lower the signal. An outline of the steps: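 MIG signal, determined by ELISA, reflects 24 h chemical exposure of human skin primary fibroblasts. DMSO serves as negative control and baseline.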

Read-out in assay [3]: Matrix Metallopeptidase 1 (MMP1), MMP1 (gene 4312)
Nature of the assay: BSK_hDFCGF_MMP1: BioMAP Diversity Plus: hDFCGF Assay for Matrix Metallopeptidase 1 (MMP1) Biomarker Activity (AID 2283064). The note with it: primary human foreskin fibroblasts; actives raise or lower the signal. An outline of the steps:
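ELISA read-out of MMP1 from human foreskin fibroblasts (primary skin cells), 24 h post-dose. Gain or loss of signal was fitted bidirectionally versus DMSO negative control; cytotoxicity was checked by SRB in parallel cultures.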

Read-out in assay [4]: Vascular cell adhesion molecule 1 (VCAM1), VCAM1 (gene 7412)
Nature of the assay: BSK_hDFCGF_VCAM1: BioMAP Diversity Plus: hDFCGF Assay for Vascular cell adhesion molecule 1 (VCAM1) Biomarker Activity (AID 2283065).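 As to AC50: VCAM-1 protein level quantified by ELISA after 24 h chemical exposure.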 The note with it: primary human foreskin fibroblasts; actives raise or lower the signal. The procedure, abridged: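 Cells are dosed, cultured for 24 h, then VCAM-1 is quantified by ELISA; signal increases and decreases are both fitted relative to DMSO.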

Read-out in assay [5]: Intercellular Adhesion Molecule 1 (ICAM1), ICAM1 (gene 3383)
Nature of the assay: BSK_KF3CT_ICAM1: BioMAP Diversity Plus: KF3CT Assay for Intercellular Adhesion Molecule 1 (ICAM1) Biomarker Activity (AID 2283067). Conditions: primary human keratinocytes with fibroblasts; actives raise or lower the signal. The procedure, abridged:
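Dose the keratinocyte/fibroblast co-culture, wait 24 h, measure ICAM-1 by ELISA, then fit increases or decreases against DMSO. Cytotoxicity is checked in parallel cultures by SRB total-protein staining.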

Read-out in assay [6]: Interferon-gamma inducible Protein 10 (IP10), CXCL10 (gene 3627)
Nature of the assay: BSK_KF3CT_IP10: BioMAP Diversity Plus: KF3CT Assay for Interferon-gamma inducible Protein 10 (IP10) Biomarker Activity (AID 2283068). Conditions: primary human keratinocytes with fibroblasts; actives raise or lower the signal. An outline of the steps: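 ELISA read-out of IP-10 after 24 h chemical dosing of human skin primary co-culture (keratinocytes, foreskin fibroblasts). Gain or loss of signal relative to DMSO, bidirectional curve fit.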

The nature of assay [7]: BSK_KF3CT_SRB: Viability Assessment in the BioMAP Diversity Plus: KF3CT Assay (AID 2283069). Conditions: primary human keratinocytes with fibroblasts. An outline of the steps: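 SRB read-out at 560 nm (0.1% stain, TCA-fixed cells) gauges overt cytotoxicity in a human skin keratinocyte–fibroblast co-culture 24 h post-dosing. Signal change was fitted bidirectionally relative to DMSO control.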

Read-out in assay [8]: Interleukin-1 alpha (IL1a), IL1A (gene 3552)
Nature of the assay: BSK_KF3CT_IL1a: BioMAP Diversity Plus: KF3CT Assay for Interleukin-1 alpha (IL1a) Biomarker Activity (AID 2283070). The note with it: primary human keratinocytes with fibroblasts; actives raise or lower the signal. An outline of the steps:
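Primary skin co-culture (keratinocytes, foreskin fibroblasts), 24 h exposure; ELISA for IL-1a; bidirectional curve fit vs DMSO.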

Read-out in assay [9]: TIMP metallopeptidase inhibitor 2 (TIMP2), TIMP2 (gene 7077)
Put plainly: BSK_KF3CT_TIMP2: BioMAP Diversity Plus: KF3CT Assay for TIMP metallopeptidase inhibitor 2 (TIMP2) Biomarker Activity (AID 2283071). The note with it: primary human keratinocytes with fibroblasts; actives raise or lower the signal. An outline of the steps: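 Measurements come from ELISA detection of TIMP-2 at 24 hours in a dosed human keratinocyte and foreskin fibroblast co-culture. DMSO serves as negative control and baseline.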

Read-out in assay [10]: Transforming growth factor beta 1 (TGFb1), TGFB1 (gene 7040)
Nature of the assay: BSK_KF3CT_TGFb1: BioMAP Diversity Plus: KF3CT Assay for Transforming growth factor beta 1 (TGFb1) Biomarker Activity (AID 2283072). Conditions: primary human keratinocytes with fibroblasts; actives raise or lower the signal. An outline of the steps:
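TGF-b1 ELISA on a 24 h dosed co-culture of human keratinocytes and foreskin fibroblasts; cytotoxicity tracked in parallel cultures by SRB staining.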

Read-out in assay [11]: C-C motif chemokine 2 (Homo sapiens) (UniProt P13500)
Put plainly: BSK_KF3CT_MCP1: BioMAP Diversity Plus: KF3CT Assay for Monocyte Chemoattractant Protein 1 (MCP1/CCL2) Biomarker Activity (AID 2283073). Conditions: primary human keratinocytes with fibroblasts; actives raise or lower the signal. The procedure, abridged: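 Keratinocytes and foreskin fibroblasts were co-cultured, dosed with chemical, and sampled 24 h later. MCP-1 was quantified by ELISA, and the endpoint was analyzed with bidirectional fitting using DMSO as negative control.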

Read-out in assay [12]: Matrix Metallopeptidase 9 (MMP9), MMP9 (gene 4318)
Nature of the assay: BSK_KF3CT_MMP9: BioMAP Diversity Plus: KF3CT Assay for Matrix Metallopeptidase 9 (MMP9) Biomarker Activity (AID 2283074).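 As to AC50: MMP9 protein level quantified by ELISA in the co-culture.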 The note with it: primary human keratinocytes with fibroblasts; actives raise or lower the signal. The procedure, abridged:
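ELISA read-out of MMP-9 at 24 h post-dosing in a co-culture of human skin keratinocytes and foreskin fibroblasts. Gain or loss of signal was fitted in both directions against DMSO.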

Read-out in assay [13]: urokinase plasminogen activator (uPA), PLAU (gene 5328)
Put plainly: BSK_KF3CT_uPA: BioMAP Diversity Plus: KF3CT Assay for urokinase plasminogen activator (uPA) Biomarker Activity (AID 2283075). Conditions: primary human keratinocytes with fibroblasts; actives raise or lower the signal. The procedure, abridged: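 Skin co-culture (keratinocytes + foreskin fibroblasts), human primary; 24 h post-dose; uPA by ELISA; gain/loss fit vs DMSO baseline.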

Read-out in a further assay: CD40, CD40 (gene 958)
Nature of the assay: BSK_LPS_CD40: BioMAP Diversity Plus: LPS Assay for CD40 Biomarker Activity (AID 2283076). The note with it: primary human HUVEC with PBMC; actives raise or lower the signal. An outline of the steps: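 CD40 signal, measured by ELISA, is fitted in both directions relative to DMSO vehicle. The system is an LPS-driven human vascular primary co-culture of endothelial cells and PBMC, sampled 24 h after compound addition.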

Read-out in assay [14]: E-selectin (Homo sapiens) (UniProt P16581)
Put plainly: BSK_LPS_Eselectin: BioMAP Diversity Plus: LPS Assay for Eselectin Biomarker Activity (AID 2283077). The note with it: primary human HUVEC with PBMC; actives raise or lower the signal. An outline of the steps: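 Signal of E-selectin, detected by ELISA, served as the endpoint; cells were umbilical vein endothelium with PBMC, read 24 h after treatment. DMSO defined baseline, and both increases and decreases were fitted.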

Read-out in assay [15]: Interleukin-8 (IL8), CXCL8 (gene 3576)
Nature of the assay: BSK_LPS_IL8: BioMAP Diversity Plus: LPS Assay for Interleukin-8 (IL8) Biomarker Activity (AID 2283078). The note with it: primary human HUVEC with PBMC; actives raise or lower the signal. An outline of the steps: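 Endothelial cells and PBMC from human donors are co-cultured, treated with chemicals and LPS, then assayed for IL-8 by ELISA after 24 h. Parallel SRB staining (0.1% SRB after 10% TCA fixation, 560 nm) flags cytotoxicity.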

Assay [16] can be described thus: BSK_LPS_SRB: Viability Assessment in the BioMAP Diversity Plus: LPS Assay (AID 2283079).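 Also: total protein by sulforhodamine B absorbance as a cytotoxicity measure; measured one day after compound addition.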 Conditions: primary human HUVEC with PBMC. An outline of the steps: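 Overt cytotoxicity was gauged by sulforhodamine B total-protein staining in a primary human vascular endothelial and mononuclear cell co-culture 24 h post-dosing. Activity was fitted in both directions relative to DMSO.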

Read-out in assay [17]: Interleukin-1 alpha (IL1a), IL1A (gene 3552)
Nature of the assay: BSK_LPS_IL1a: BioMAP Diversity Plus: LPS Assay for Interleukin-1 alpha (IL1a) Biomarker Activity (AID 2283080). Conditions: primary human HUVEC with PBMC; actives raise or lower the signal. An outline of the steps:
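Measured: IL-1 alpha via ELISA at 24 h in LPS-activated human umbilical vein endothelium–PBMC co-culture. Baseline: DMSO, bidirectional fitting.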

Read-out in assay [18]: Monocyte Chemoattractant Protein-1 (MCP1), CCL2 (gene 6347)
Nature of the assay: BSK_LPS_MCP1: BioMAP Diversity Plus: LPS Assay for Monocyte Chemoattractant Protein-1 (MCP1) Biomarker Activity (AID 2283081). Conditions: primary human HUVEC with PBMC; actives raise or lower the signal. An outline of the steps: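 LPS-stimulated HUVEC/PBMC co-culture; chemical, 24 h; MCP-1 by ELISA; bidirectional fit vs DMSO; cytotoxicity via SRB (0.1% stain, 10% TCA fix, 560 nm) in parallel wells.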

Sequence of E-selectin (Homo sapiens) (P16581 whole entry, looked up): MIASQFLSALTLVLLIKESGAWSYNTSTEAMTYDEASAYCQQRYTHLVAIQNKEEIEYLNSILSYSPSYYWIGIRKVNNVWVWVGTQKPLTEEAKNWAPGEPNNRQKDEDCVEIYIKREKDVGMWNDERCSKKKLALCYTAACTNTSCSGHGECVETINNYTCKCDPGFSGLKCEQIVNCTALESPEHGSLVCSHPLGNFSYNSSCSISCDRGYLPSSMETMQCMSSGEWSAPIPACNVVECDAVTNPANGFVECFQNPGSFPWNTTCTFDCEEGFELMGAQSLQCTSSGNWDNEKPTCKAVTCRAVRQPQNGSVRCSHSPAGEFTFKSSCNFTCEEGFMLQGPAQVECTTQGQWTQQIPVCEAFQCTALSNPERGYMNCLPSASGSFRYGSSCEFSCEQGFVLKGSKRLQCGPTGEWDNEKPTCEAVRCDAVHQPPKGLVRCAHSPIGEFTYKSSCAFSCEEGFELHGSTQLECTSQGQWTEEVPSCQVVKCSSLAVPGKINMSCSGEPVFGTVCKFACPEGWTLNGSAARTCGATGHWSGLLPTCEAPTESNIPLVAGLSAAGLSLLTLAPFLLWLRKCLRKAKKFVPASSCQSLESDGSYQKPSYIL

In the case of `Nc1ccc(Cl)cc1N`, the outcome in assay [1], in assay [2], in assay [3], in assay [5], in assay [6] and in [7] was inactive. For the same molecule, the outcome is “inactive” in [8]; “inactive” in assay [9]; “inactive” in assay [10]; “inactive” in assay [11]; “inactive” in assay [13]; “inactive” in the assay with CD40, CD40 (gene 958). Moreover, the outcome in assay [15], in [16], in [17] and in assay [18] was inactive. Moreover, the AC50 in [4] was 9.2 µM (active); in [12], 8.99 µM (active); in assay [14] it was 4.45 µM (active).
With `Clc1ccccc1Cl`, the result in assay [1], in assay [2], in assay [3], in assay [4], in [5] and in [6] was inactive. The result in [7], in assay [9], in assay [10], in assay [11], in assay [12] and in assay [13] was inactive. In addition, the outcome with CD40, CD40 (gene 958) was “inactive”; in [14], “inactive”; in assay [15] it was “inactive”; in [16], “inactive”; in assay [17], “inactive”; in assay [18], “inactive”.
For the molecule `CC(C)N(Cc1ccccc1)C(=O)C(C)(C)C`, the outcome in assay [1], in assay [2], in assay [3], in assay [4], in [5] and in assay [6] was inactive. The outcome in [7], in assay [8], in assay [9], in assay [10], in assay [11] and in assay [12] was inactive. The outcome in assay [13] was “inactive”; with CD40, CD40 (gene 958), “inactive”; in [14] it was “inactive”; in [15] it was “inactive”; in assay [16], “inactive”; in [17], “inactive”. The outcome in assay [18] was inactive.
With `CCC12COCN1COC2`, the outcome in [1], in assay [2], in [3], in [4], in assay [5] and in assay [6] was inactive. Moreover, the outcome in assay [7], in assay [8], in assay [9], in assay [10], in assay [11] and in [12] was inactive. For the same molecule, the outcome is “inactive” in [13]; “inactive” in the assay with CD40, CD40 (gene 958); “inactive” in [14]; “inactive” in assay [15]; “inactive” in [16]; “inactive” in assay [17]. Besides, the outcome in [18] was inactive.
